This is part of a sample that, as a whole, favours compounds with a hit. Of some 83,000 tested, about 20% had one in any assay.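 In brief: 96-well plates, 48 h treatment, single concentration, percent growth endpoint.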 The source made the active and inactive calls. The calls were made as follows: active = growth percent below 10; inactive = the rest.

The first assay has as its system SK-MEL-2 melanoma. Kind of assay: NCI-60 one-dose screen, 48 h (100 = growth as untreated, 0 = no growth, -100 = all killed). The settings on record: 10 µM unless noted.
As for `CCc1oc2ccccc2c1C(=O)c1cc(I)c(O)c(I)c1`, the growth is 1.14% (active).

On to `COc1cccc2nc(Nc3cccc(NC(=O)c4cc(N5CCOCC5)cc(C(F)(F)F)c4)c3)ccc12`, for which the growth is 79.4% (inactive).

As to `FC(F)(F)c1ccc(/C=N/Nc2nnc3n2N=C(c2ccc(Cl)cc2)CS3)cc1`, the growth was 84.2% (inactive).

Turning to `Nc1nc2ccc([C@@H]3Nc4ccc5[nH]ncc5c4[C@H]4[C@H]5CCC(C5)[C@H]43)cc2s1`, the growth was -1.54% (active).

In the case of `C/C=C(\C)C(C(=O)NC1CCCCC1)N(C(=O)C1CCc2cc(F)ccc2O1)c1ccc([N+](=O)[O-])cc1` (stereo not drawn), the growth is 99.6% (inactive).

Turning to `COc1cc(C2Nc3ccccc3S2)cc(CN2CCOCC2)c1O` (stereo not drawn), the growth was 64.4% (inactive).

Consider `C#CCNC(=S)N/N=C(\C)c1ccccn1`, for which the growth was 74.3% (inactive).

`COc1cc2nccc(Oc3ccc(NC(=O)C4(C(=O)Nc5c(F)cc(F)cc5F)CC4)cc3)c2cc1Oc1ccc(N)cn1`: the growth is 81.5% (inactive).

Take `COc1ccc2c(c1)CCCC21C(=O)Nc2ccccc21` (stereo not drawn): the growth was 96% (inactive).

For the compound `CCCCCCCCCC1=NC(C)(C)CN1C(C)(C)CO`, the growth is 124% (inactive).

Turning to `CCN(CC)CCCC(C)Nc1cnc(C(=O)Nc2cc(C)cc3cccnc23)cn1` (stereo not drawn), the growth was 104% (inactive).

`C/C(CC(=O)NNc1ccc([N+](=O)[O-])cc1)=N\Nc1ccc([N+](=O)[O-])cc1`: the growth is 111% (inactive).

Turning to `COc1ccc2c(c1)CCCC21C(=O)Nc2c(Cl)cccc21` (stereo not drawn), the growth is 43% (inactive).

Consider `CCN(CC)CCCNc1cccc2c(C)cc(OC)nc12`, for which the growth is 97.4% (inactive).

Consider `Cc1nn(-c2ccc(Cl)cc2)c(=O)n1CCN1CCOCC1`, for which the growth was 61.1% (inactive).

For `CCN(C(=O)Nc1cccc2ccccc12)c1ccccc1`, the growth is 108% (inactive).

As to `CCCCCCCCCCC(C(O)c1ccccc1)N1CCCCC1` (stereo not drawn), the growth was 53.8% (inactive).

On to `CC1CN(CCCOC(=O)Nc2ccc(Cl)cc2)CCN1C(C)(C)C` (stereo not drawn), for which the growth is 112% (inactive).

Take `Cc1ccc(/C=C/C(=N/N=C(N)N)c2ccccc2)cc1`: the growth was 49.3% (inactive).

`O=C(Nc1ccc(Br)cc1)Nc1ccccc1Cl`: the growth is 92% (inactive).

`CC1C2CCC(C2)C1COCCOCCO` (stereo not drawn): the growth was 112% (inactive).

Turning to `O=C1Cc2c([nH]c3ccc([N+](=O)[O-])cc23)-c2ccccc2N1`, the growth is -21.5% (active).

With `CCN(CC)CCCC(C)Nc1cnc(C(=O)Nc2ccc(Cl)c3cccnc23)cn1` (stereo not drawn), the growth is 57.8% (inactive).

Regarding `CC(=O)c1nn(-c2ccccc2)/c(=N\N=C\c2coc3ccc(F)cc3c2=O)s1`, the growth is 107% (inactive).

For `Cc1c(O)c(=O)n(-c2ccccc2)n1C`, the growth is 112% (inactive).

As for `CSC(=S)N/N=C(\C)c1ccccn1`, the growth is 21.7% (inactive).

Regarding `CN1CCN(Cc2ccc(NC(=O)c3cncc(C#Cc4cnc5cccnn45)c3)cc2C(F)(F)F)CC1`, the growth is -58.6% (active).

On to `O=C1c2ccccc2C(=O)c2c1oc1ccc3ccccc3c21`, for which the growth was 101% (inactive).

In the case of `CN(C)c1ccc(/C=N/Nc2nnc3n2N=C(c2ccc(Cl)cc2)CS3)cc1`, the growth was 97.5% (inactive).

Take `C#CC[C@@H]1C[C@]2(C)[C@H]3CC=C4[C@H]5CC(C)(C)CC[C@]5(C(=O)NCCCCN)CC[C@@]4(C)[C@]3(C)CC[C@H]2C(C)(C)[C@H]1OC(C)=O`: the growth was 98.9% (inactive).

As for `COc1ccc(C(=O)C(CN(C)C)c2ccccc2)cc1` (stereo not drawn), the growth was 14.6% (inactive).

As for `C#CC[C@@H]1C[C@]2(C)[C@H]3CC=C4[C@H]5[C@@H](C)[C@H](C)CC[C@]5(C(=O)NCCCCCCCCN)CC[C@@]4(C)[C@]3(C)CC[C@H]2C(C)(C)[C@H]1OC(C)=O`, the growth is 104% (inactive).

For `CCCCNCC(O)c1cc2c(Cl)cc(Cl)cc2c2cc(C(F)(F)F)ccc12` (stereo not drawn), the growth is -65.4% (active).

For the compound `COc1ccc(/C(=C\c2ccc3c(c2)OCO3)C(=O)Nc2nc3ccccc3s2)cc1`, the growth is 95.2% (inactive).

Turning to `Nc1ccc(N(O)/C=C2\C=CC=CC2=O)cc1N`, the growth was 108% (inactive).

Regarding `Fc1[nH]nc2ccc([C@@H]3Nc4ccc5[nH]ncc5c4[C@H]4C5CCC(C5)[C@@H]34)cc12` (stereo partly drawn), the growth is 33.1% (inactive).

As for `Cc1c(-c2ccc(-c3ccccc3F)cc2)nc2ccc(F)cc2c1C(=O)O`, the growth is 101% (inactive).

For `C=C(C)[C@@H]1CC[C@]2(C)[C@H](CC=C3[C@@H]4C[C@](C)(C(=O)N5CCN(C)CC5)CC[C@]4(C)CC[C@]32C)[C@@]1(C)CCC#N`, the growth was 76.4% (inactive).

With `CNCc1cccc2c1OCCOCCOCCC(C)S(=O)(=O)c1ccc(cc1)-c1cnc(N)c(n1)C(=O)N2` (stereo not drawn), the growth was 75.2% (inactive).

For a further assay, the system named is EKVX NSCLC. Described as above. The note with it: 10 µM unless noted.
As for `CCc1oc2ccccc2c1C(=O)c1cc(I)c(O)c(I)c1`, the growth is 84.5% (inactive).

Turning to `COc1cccc2nc(Nc3cccc(NC(=O)c4cc(N5CCOCC5)cc(C(F)(F)F)c4)c3)ccc12`, the growth was 64% (inactive).

Regarding `FC(F)(F)c1ccc(/C=N/Nc2nnc3n2N=C(c2ccc(Cl)cc2)CS3)cc1`, the growth is 66.3% (inactive).

Take `Nc1nc2ccc([C@@H]3Nc4ccc5[nH]ncc5c4[C@H]4[C@H]5CCC(C5)[C@H]43)cc2s1`: the growth is 16.2% (inactive).

For `C/C=C(\C)C(C(=O)NC1CCCCC1)N(C(=O)C1CCc2cc(F)ccc2O1)c1ccc([N+](=O)[O-])cc1` (stereo not drawn), the growth is 84.2% (inactive).

Take `COc1cc(C2Nc3ccccc3S2)cc(CN2CCOCC2)c1O` (stereo not drawn): the growth is 102% (inactive).

Consider `C#CCNC(=S)N/N=C(\C)c1ccccn1`, for which the growth is 22.1% (inactive).

Regarding `COc1cc2nccc(Oc3ccc(NC(=O)C4(C(=O)Nc5c(F)cc(F)cc5F)CC4)cc3)c2cc1Oc1ccc(N)cn1`, the growth is 45.2% (inactive).

Consider `COc1ccc2c(c1)CCCC21C(=O)Nc2ccccc21` (stereo not drawn), for which the growth was 104% (inactive).

For the compound `CCCCCCCCCC1=NC(C)(C)CN1C(C)(C)CO`, the growth was 90.8% (inactive).

In the case of `CCN(CC)CCCC(C)Nc1cnc(C(=O)Nc2cc(C)cc3cccnc23)cn1` (stereo not drawn), the growth is 77.8% (inactive).

Consider `C/C(CC(=O)NNc1ccc([N+](=O)[O-])cc1)=N\Nc1ccc([N+](=O)[O-])cc1`, for which the growth is 54.1% (inactive).

`COc1ccc2c(c1)CCCC21C(=O)Nc2c(Cl)cccc21` (stereo not drawn): the growth is 91% (inactive).

For `CCN(CC)CCCNc1cccc2c(C)cc(OC)nc12`, the growth is 114% (inactive).

As to `Cc1nn(-c2ccc(Cl)cc2)c(=O)n1CCN1CCOCC1`, the growth is 75.5% (inactive).

Take `CCN(C(=O)Nc1cccc2ccccc12)c1ccccc1`: the growth was 95.9% (inactive).

`CCCCCCCCCCC(C(O)c1ccccc1)N1CCCCC1` (stereo not drawn): the growth is 33.5% (inactive).

`CC1CN(CCCOC(=O)Nc2ccc(Cl)cc2)CCN1C(C)(C)C` (stereo not drawn): the growth was 96.9% (inactive).

Take `Cc1ccc(/C=C/C(=N/N=C(N)N)c2ccccc2)cc1`: the growth is 35.4% (inactive).

For the compound `O=C(Nc1ccc(Br)cc1)Nc1ccccc1Cl`, the growth is 70.9% (inactive).

As to `CC1C2CCC(C2)C1COCCOCCO` (stereo not drawn), the growth is 112% (inactive).

`O=C1Cc2c([nH]c3ccc([N+](=O)[O-])cc23)-c2ccccc2N1`: the growth was 17.1% (inactive).

As for `CCN(CC)CCCC(C)Nc1cnc(C(=O)Nc2ccc(Cl)c3cccnc23)cn1` (stereo not drawn), the growth is 66.1% (inactive).

Turning to `CC(=O)c1nn(-c2ccccc2)/c(=N\N=C\c2coc3ccc(F)cc3c2=O)s1`, the growth is 81.6% (inactive).

Consider `Cc1c(O)c(=O)n(-c2ccccc2)n1C`, for which the growth is 120% (inactive).

With `CSC(=S)N/N=C(\C)c1ccccn1`, the growth was 4.31% (active).

Consider `CN1CCN(Cc2ccc(NC(=O)c3cncc(C#Cc4cnc5cccnn45)c3)cc2C(F)(F)F)CC1`, for which the growth is -39.1% (active).

`O=C1c2ccccc2C(=O)c2c1oc1ccc3ccccc3c21`: the growth was 72.6% (inactive).

In the case of `CN(C)c1ccc(/C=N/Nc2nnc3n2N=C(c2ccc(Cl)cc2)CS3)cc1`, the growth is 89% (inactive).

Consider `C#CC[C@@H]1C[C@]2(C)[C@H]3CC=C4[C@H]5CC(C)(C)CC[C@]5(C(=O)NCCCCN)CC[C@@]4(C)[C@]3(C)CC[C@H]2C(C)(C)[C@H]1OC(C)=O`, for which the growth is 81.1% (inactive).

`COc1ccc(C(=O)C(CN(C)C)c2ccccc2)cc1` (stereo not drawn): the growth is 28.1% (inactive).

Turning to `C#CC[C@@H]1C[C@]2(C)[C@H]3CC=C4[C@H]5[C@@H](C)[C@H](C)CC[C@]5(C(=O)NCCCCCCCCN)CC[C@@]4(C)[C@]3(C)CC[C@H]2C(C)(C)[C@H]1OC(C)=O`, the growth was 95% (inactive).

As for `CCCCNCC(O)c1cc2c(Cl)cc(Cl)cc2c2cc(C(F)(F)F)ccc12` (stereo not drawn), the growth is -59.1% (active).

Turning to `COc1ccc(/C(=C\c2ccc3c(c2)OCO3)C(=O)Nc2nc3ccccc3s2)cc1`, the growth is 102% (inactive).

On to `Nc1ccc(N(O)/C=C2\C=CC=CC2=O)cc1N`, for which the growth is 96.4% (inactive).

On to `Fc1[nH]nc2ccc([C@@H]3Nc4ccc5[nH]ncc5c4[C@H]4C5CCC(C5)[C@@H]34)cc12` (stereo partly drawn), for which the growth was 36.1% (inactive).

With `Cc1c(-c2ccc(-c3ccccc3F)cc2)nc2ccc(F)cc2c1C(=O)O`, the growth was 55% (inactive).

In the case of `C=C(C)[C@@H]1CC[C@]2(C)[C@H](CC=C3[C@@H]4C[C@](C)(C(=O)N5CCN(C)CC5)CC[C@]4(C)CC[C@]32C)[C@@]1(C)CCC#N`, the growth was 85.6% (inactive).

On to `CNCc1cccc2c1OCCOCCOCCC(C)S(=O)(=O)c1ccc(cc1)-c1cnc(N)c(n1)C(=O)N2` (stereo not drawn), for which the growth is 52.3% (inactive).
